Laboratory results: PubChem BioAssay (NCATS)
“And” between values parts separate entries of the source, which are not always exact repeats. Equal values may be shown once. Records with an inconclusive call do not appear. A structure can be active in one record and inactive in another. The source made the active and inactive calls. Unless noted, calls follow the shape of the dose curve; as a rule, active = well fitted curve in the direction sought with a large enough effect; inconclusive = small, poorly fitted or top-dose-only effect, or another doubt; inactive = no such curve, though single readings can be large; an effect the other way counts as inactive or inconclusive. Residues, ends and D or L forms follow the SMILES beside them. *: point of attachment. Cbz = O=C(OCc1ccccc1)*

Tests used:
[1] = Cell Viability - Mesenchymal (AID 546);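 also: cells exposed to compound for 40 hours before reading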
Outline: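 CellTiter-Glo luminescence (intracellular ATP, 20 min room temperature) after 40 hr compound exposure at 37 °C of 1000 glomerulus-derived human kidney mesenchymal cells/well; AC50 values obtained by fitting qHTS concentration-response data to the Hill equation.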

[2] = Cellular Toxicity (caspase-3) HepG2 (AID 654);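 also: cells exposed to compound for 16 hours before reading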
Outline: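 Luminescent Caspase-Glo 3/7 readout after 16 hr compound exposure of human hepatocellular carcinoma HepG2 cells at 37 °C; qHTS concentration-response, normalized DMSO = 0%, 100 uM tamoxifen = 100%; AC50 by standard Hill equation.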

[3] = Cellular Toxicity (caspase-3) Jurkat (AID 655);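 also: cells exposed to compound for 16 h at 37 °C before reading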
Outline: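 Luminescent caspase-3/7 readout (aminoluciferin substrate cleavage) in human T-cell leukemia Jurkat cells after 16 hr compound exposure. Concentration-response normalized to DMSO and 100 uM tamoxifen; AC50 by standard Hill equation.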

[4] = Cellular Toxicity (caspase-3) HUV-EC-C (AID 656)
Outline: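 Luminescent caspase-3/7 activation (aminoluciferin substrate cleavage) in HUV-EC-C cells after 16 hr compound exposure, 37°C. Signal normalized to DMSO basal and 100 uM tamoxifen as 100%; AC50 from concentration-response fitted with the Hill equation.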

[5] = Cellular Toxicity (caspase-3) SHSY5Y (AID 657);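 also: cells exposed to compound for 16 hours at 37 °C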
Outline: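 Luminescent caspase-3/7 readout (aminoluciferin release) in SH-SY5Y cells after 16 h compound exposure in complete medium. Activity scaled between DMSO basal and 10 uM staurosporine as 100%; concentration-response fitted to Hill equation for AC50.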

[6] = Cellular Toxicity (caspase-3) BJ (AID 658);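 also: cells exposed to compound for 16 hours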
Outline: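 Caspase-Glo 3/7 luminescence, read 1 hr after reagent at room temperature, in normal BJ fibroblasts exposed 16 hours at 37 °C. AC50 values from Hill-equation concentration-response, scaled between DMSO basal and 10 uM staurosporine as 100%.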

[7] = Cellular Toxicity (caspase-3) MRC-5 (AID 659)
Outline: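 Luminescent Caspase-Glo 3/7 read-out (1 h, room temperature) after a 16 h, 37 °C compound exposure of MRC-5 lung fibroblasts at 1500 cells/well. Concentration-response AC50 from Hill equation; 0% DMSO, 100% 10 uM staurosporine.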

[8] = Cellular Toxicity (caspase-3) Mesangial (AID 660);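 also: combined caspase 3 and 7 activity read by Caspase-Glo luminescence; cells exposed to compound for 16 h before the caspase read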
Outline: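 Luminescent Caspase-Glo 3/7 readout (aminoluciferin substrate cleavage, 20 min RT) after 16 h compound exposure at 37 °C of normal human mesangial cells. Signal increase normalized between DMSO basal and 100 uM tamoxifen; Hill-equation AC50.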

[9] = Cellular Toxicity (caspase-3) SK-N-SH (AID 661);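 also: cells exposed to compound for 16 hours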
Outline: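 Luminescent Caspase-Glo 3/7 read-out after 16 hr compound exposure of SK-N-SH neuroblastoma cells at 37 °C. Signal increase normalized to DMSO (basal) and 10 uM staurosporine (100%); AC50 from Hill equation fits of qHTS concentration-response data.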

[10] = Cellular Toxicity (caspase-3) H-4-II-E (AID 663);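 also: cells exposed to compound for 16 hr before readout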
Outline: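 Caspase 3/7 activation measured by luminescent aminoluciferin substrate cleavage after 16 hr compound treatment of H-4-II-E cells in complete medium. Increase normalized between DMSO (basal) and 100 uM tamoxifen (100%); Hill-equation AC50 from concentration-response.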

[11] = Cellular Toxicity (caspase-3) Hek293 (AID 664);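 also: cells exposed to compound for 16 h at 37 °C before readout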
Outline: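 Luminescent Caspase-Glo 3/7 readout (aminoluciferin release) in HEK293 cells after 16 h compound treatment, 37 °C. Normalization: DMSO = basal, 100 uM tamoxifen = 100% stimulation. Concentration-response fitted with standard Hill equation for AC50.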

[12] = Cellular Toxicity (caspase-3) N2a (AID 665);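 also: compound exposure lasted 16 h at 37 °C before readout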
Outline: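 Luminescent Caspase-Glo 3/7 readout in N2a mouse neuroblastoma cells after 16 h compound exposure at 37 °C. Signal scaled to DMSO (basal) and 10 uM staurosporine (100%). Concentration-response fitted with Hill equation for AC50.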

[13] = Cellular Toxicity (caspase-3) NIH 3T3 (AID 666)
Outline: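 NIH 3T3, 1000 cells/well, 5 hr settle then 16 hr compound at 37°C; Caspase-Glo 3/7, 20 min RT, luminescence. DMSO = basal, 100 uM tamoxifen = 100%. Hill-equation AC50, qHTS.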

[14] = Cellular Toxicity (caspase-3) Renal Proximal Tubule (AID 667);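 also: cells exposed to compound for 16 hours at 37 °C before detection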
Outline: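 Luminescent caspase 3/7 signal from peptide-aminoluciferin cleavage measures apoptosis in freshly isolated rat kidney proximal tubule cells after 16 h compound exposure. Concentration-response data are normalized to DMSO and 10 uM staurosporine, and AC50 values come from Hill equation fits.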

[15] = biological target: Cytochrome P450 2C9 (Homo sapiens) (UniProt P11712); assay: qHTS Assay for Inhibitors and Substrates of Cytochrome P450 2C9 (AID 883); also: nearly all actives have a fitted effect of over 60% in size; also: potency is read from the fitted curve at half-maximal effect
Sequence of Cytochrome P450 2C9 (Homo sapiens) (P11712 whole entry, looked up): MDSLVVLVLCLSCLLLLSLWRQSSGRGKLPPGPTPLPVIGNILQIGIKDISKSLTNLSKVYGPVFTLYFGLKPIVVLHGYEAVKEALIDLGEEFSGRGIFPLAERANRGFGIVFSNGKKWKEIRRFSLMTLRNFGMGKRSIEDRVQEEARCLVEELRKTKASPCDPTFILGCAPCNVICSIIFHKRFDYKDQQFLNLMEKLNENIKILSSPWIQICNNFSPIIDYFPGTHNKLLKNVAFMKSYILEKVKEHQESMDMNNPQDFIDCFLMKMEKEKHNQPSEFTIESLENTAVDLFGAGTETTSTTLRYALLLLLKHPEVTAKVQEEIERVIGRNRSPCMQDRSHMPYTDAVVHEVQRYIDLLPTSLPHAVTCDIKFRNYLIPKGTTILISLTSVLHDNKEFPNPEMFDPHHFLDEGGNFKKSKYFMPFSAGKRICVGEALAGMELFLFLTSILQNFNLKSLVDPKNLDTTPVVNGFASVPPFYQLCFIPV
Outline: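 Inhibition of CYP2C9 is scored as loss of luminescence, with 57uM sulphaphenazole defining 100% inhibition. Substrate Luciferin-H is used at 100uM, equal to its KM; enzyme at 10nM in 25mM KPO4, 60 min at 37C with NADPH regeneration.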

[16] = biological target: Cytochrome P450 3A4 (Homo sapiens) (UniProt P08684); assay: qHTS Assay for Activators of Cytochrome P450 3A4 (AID 885); also: nearly all actives have a fitted effect of over 65% in size
Sequence of Cytochrome P450 3A4 (Homo sapiens) (P08684 whole entry, looked up): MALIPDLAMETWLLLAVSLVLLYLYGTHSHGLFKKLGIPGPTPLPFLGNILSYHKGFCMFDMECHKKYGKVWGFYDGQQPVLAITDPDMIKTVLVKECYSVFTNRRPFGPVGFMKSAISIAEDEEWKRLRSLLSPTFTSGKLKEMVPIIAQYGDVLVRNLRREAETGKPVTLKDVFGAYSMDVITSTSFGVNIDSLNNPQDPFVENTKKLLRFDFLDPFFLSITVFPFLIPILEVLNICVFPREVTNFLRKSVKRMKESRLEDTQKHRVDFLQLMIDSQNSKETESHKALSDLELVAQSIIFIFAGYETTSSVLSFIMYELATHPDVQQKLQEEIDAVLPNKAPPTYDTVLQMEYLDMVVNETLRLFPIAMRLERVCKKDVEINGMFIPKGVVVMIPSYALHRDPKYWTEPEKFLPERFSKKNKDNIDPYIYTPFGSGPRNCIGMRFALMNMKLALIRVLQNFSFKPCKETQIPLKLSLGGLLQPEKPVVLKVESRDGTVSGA
Outline: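 CYP3A4 activity: Luciferin-PPXE O-dealkylation, 25uM substrate, 200mM KPO4, RT throughout. Read-out is luciferase luminescence; higher values reflect activation.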

[17] = biological target: Cytochrome P450 2D6 (Homo sapiens) (UniProt P10635); assay: qHTS Assay for Inhibitors and Substrates of Cytochrome P450 2D6 (AID 891); also: nearly all actives have a fitted effect of over 60% in size; also: potency is read from the fitted curve at half-maximal effect
Sequence of Cytochrome P450 2D6 (Homo sapiens) (P10635 whole entry, looked up): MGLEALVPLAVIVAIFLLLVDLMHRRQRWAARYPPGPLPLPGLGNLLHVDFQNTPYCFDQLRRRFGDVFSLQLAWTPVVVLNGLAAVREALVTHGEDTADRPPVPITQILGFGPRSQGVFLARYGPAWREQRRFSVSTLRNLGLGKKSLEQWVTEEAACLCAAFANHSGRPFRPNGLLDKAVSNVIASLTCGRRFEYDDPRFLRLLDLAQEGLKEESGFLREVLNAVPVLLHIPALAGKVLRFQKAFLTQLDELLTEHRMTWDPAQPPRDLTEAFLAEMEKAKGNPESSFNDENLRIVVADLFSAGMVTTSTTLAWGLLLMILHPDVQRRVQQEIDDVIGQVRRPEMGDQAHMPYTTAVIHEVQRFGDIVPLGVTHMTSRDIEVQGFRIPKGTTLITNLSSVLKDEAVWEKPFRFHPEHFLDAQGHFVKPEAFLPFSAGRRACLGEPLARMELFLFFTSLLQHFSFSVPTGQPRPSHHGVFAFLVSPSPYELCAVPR
Outline: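 Luminescent read-out of luciferin formed by 5 nM human CYP2D6 demethylating 30 uM Luciferin-ME EGE (Km level) over 60 min at room temperature after NADPH regeneration addition. Data normalized to full inhibition by 1.43 uM quinidine.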

[18] = biological target: Cytochrome P450 3A4 (Homo sapiens) (UniProt P08684); assay: qHTS Assay for Inhibitors and Substrates of Cytochrome P450 3A4 (AID 884); also: nearly all actives have a fitted effect of over 50% in size; also: potency is read from the fitted curve at half-maximal effect
Outline: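 Luminescent readout of luciferin produced by CYP3A4 (20 nM) dealkylation of Luciferin-PPXE, 25 uM (its KM). NADPH-driven reaction ran 60 min at RT after 10 min compound preincubation; data scaled to 57 uM ketoconazole as 100% inhibition.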

[19] = biological target: 3',5'-cyclic-AMP phosphodiesterase 4B (Homo sapiens) (UniProt Q07343); assay: qHTS Assay for Inhibitors of PDE-IV (AID 607; active = well fitted activation curve with a large enough effect in the main read-out, with a control signal flat, not every such curve was filed as active; also: potency is read from the fitted curve at half-maximal effect)
Sequence of 3',5'-cyclic-AMP phosphodiesterase 4B (Homo sapiens) (Q07343 whole entry, looked up): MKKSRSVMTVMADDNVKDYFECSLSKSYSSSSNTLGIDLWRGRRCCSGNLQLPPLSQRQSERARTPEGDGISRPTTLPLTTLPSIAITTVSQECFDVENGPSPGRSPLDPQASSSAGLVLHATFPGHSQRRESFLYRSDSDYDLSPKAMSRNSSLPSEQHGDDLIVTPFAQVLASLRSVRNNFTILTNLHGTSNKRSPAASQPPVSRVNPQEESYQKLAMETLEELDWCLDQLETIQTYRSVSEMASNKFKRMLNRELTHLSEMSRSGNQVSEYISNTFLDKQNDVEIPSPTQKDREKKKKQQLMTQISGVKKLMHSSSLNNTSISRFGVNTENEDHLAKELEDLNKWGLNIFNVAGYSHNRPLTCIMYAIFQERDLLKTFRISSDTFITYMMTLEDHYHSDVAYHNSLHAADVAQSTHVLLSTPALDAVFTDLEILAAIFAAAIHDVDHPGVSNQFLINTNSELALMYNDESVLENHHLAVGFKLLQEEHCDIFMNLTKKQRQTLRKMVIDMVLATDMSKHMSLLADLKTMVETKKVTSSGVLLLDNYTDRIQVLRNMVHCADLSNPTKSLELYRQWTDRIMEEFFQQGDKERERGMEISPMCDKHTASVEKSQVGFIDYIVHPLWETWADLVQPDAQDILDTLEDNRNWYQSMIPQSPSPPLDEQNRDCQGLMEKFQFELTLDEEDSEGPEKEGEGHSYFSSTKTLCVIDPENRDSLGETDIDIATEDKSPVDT
Outline: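 ACTOne HEK293 cells carry a modified cAMP-gated CNG channel and express endogenous PDE4; plated 1000 cells/well, compounds up to 22.9 uM final. Membrane-potential dye fluorescence (ex 535/em 590) was read; parental cells received 10 uM forskolin + 100 uM RO 20-1724.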

[20] = biological target: Guanine nucleotide-binding protein G(i) subunit alpha-1 (Homo sapiens) (UniProt P63096); assay: qHTS Assay for Inhibitors of RGS12 GoLoco Motif Activity (Green Fluorophore) (AID 879); also: potency is read from the fitted curve at half-maximal effect
Sequence of Guanine nucleotide-binding protein G(i) subunit alpha-1 (Homo sapiens) (P63096 whole entry, looked up): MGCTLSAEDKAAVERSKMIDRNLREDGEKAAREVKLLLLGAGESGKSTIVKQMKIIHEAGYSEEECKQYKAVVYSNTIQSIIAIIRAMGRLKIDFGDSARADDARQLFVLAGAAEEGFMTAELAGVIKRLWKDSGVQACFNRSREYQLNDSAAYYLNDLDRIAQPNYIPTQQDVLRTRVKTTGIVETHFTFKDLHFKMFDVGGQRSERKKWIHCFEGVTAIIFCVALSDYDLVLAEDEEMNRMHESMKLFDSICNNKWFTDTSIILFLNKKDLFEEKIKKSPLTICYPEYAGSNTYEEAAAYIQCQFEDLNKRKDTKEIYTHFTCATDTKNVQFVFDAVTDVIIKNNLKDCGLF
Outline: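 A drop in FITC polarization marked displacement of the FITC-tagged RGS12 GoLoco peptide (10 nM) from Gαi1 (50 nM). Compounds were incubated 10 min at room temperature in Tris pH 7.5 buffer containing 150 mM NaCl, 0.1 mM GDP and 0.05% NP40; unlabeled peptide titration served as control.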

Measured: Potency

NC(=O)c1ccccc1
inactive: [1] | [2] | [3] | [4] | [5] | [6] | [7] | [8] | [9] | [10] | [11] | [12] | [13] | [14] | [15] | [16] | [17]

CC(=O)C(C)=O
inactive: [1] | [2] | [3] | [4] | [5] | [6] | [7] | [8] | [9] | [10] | [11] | [12] | [13] | [14] | [15] | [18] | [17]

NCCCCN
inactive: [19] | [20] | [18]

CN[C@H](CC(=O)O)C(=O)O
inactive: [19] | [20] | [15] | [18] | [17]

CCCn1c(=O)c2[nH]c(C3CCCC3)nc2n(CCC)c1=O
5.01 µM (active) and inactive: [19]
inactive: [20] | [15] | [18] | [17]

CC(=O)NNC(=O)N1Cc2ccccc2Oc2ccc(Cl)cc21
active: [17] 6310 nM
inactive: [19] | [20] | [15] | [16]

O=c1onc2cnc3ccccc3n12
inactive: [19] | [20] | [15] | [16] | [17]
active: [18] 10 µM

Cn1c(=O)[nH]c2ncn(C)c2c1=O
inactive: [19] | [20] | [18]

CCCn1c(=O)c2[nH]c(-c3ccc(S(=O)(=O)O)cc3)nc2n(CCC)c1=O
inactive: [19] | [20]

N=C(N)SCCN
inactive: [19] | [20] | [16]
active: [18] 3.16 µM

O=[N+]([O-])c1cccc2c(Br)[nH]nc12
inactive: [19] | [20] | [15] | [16]

OC1(c2ccc(Cl)cc2)CCN(Cc2c[nH]c3ccccc23)CC1
inactive: [19] | [20] | [15]

Cn1cc(C(=O)OCC2CCN(CCNS(C)(=O)=O)CC2)c2ccccc21
inactive: [19] | [20] | [15] | [17]

CCCCCCCCCCC/C=C\C(C)(C)/C=C\CCCC(=O)O
inactive: [19] | [20] | [18]

O=S(=O)(c1cccc2c(Cl)cccc12)N1CCCNCC1
active: [18] 5.01 µM and 3.98 µM
inactive: [19] | [20] | [15] | [16]

CNc1cc(NS(=O)(=O)c2ccc(N)cc2)nc(NC)n1
inactive: [19] | [20] | [16]
active: [15] 2000 nM | [18] 0.794 µM

NC/C=C\C(=O)O
inactive: [19] | [20] | [15] | [18] | [17]

CC(C)[C@H](NC(=O)OCc1ccccc1)C(=O)N[C@H](C=O)Cc1ccccc1 (Cbz-Val-Phe-aldehyde)
inactive: [19] | [20] | [16]
active: [18] 6.31 µM

O=C(O)C1=CCNCC1
inactive: [19] | [20] | [18]

COCc1nc2c([nH]1)c(=O)n(C)c(=O)n2CC(C)C
inactive: [19] | [20] | [15] | [16] | [17]

CNC(=O)c1cc2c(cn1)[nH]c1ccccc12
inactive: [19] | [20] | [15] | [16] | [17]

O=c1oc(Cl)c(Cl)c2ccccc12
inactive: [19] | [20]

O=C(O)c1cc2cc(F)ccc2[nH]1
inactive: [19] | [20] | [15] | [18] | [17]

Oc1ccc(Cn2cc[nH]c2=S)cc1
inactive: [19] | [20] | [15] | [16]

NCCS(=O)O
inactive: [19] | [20] | [15] | [17]

CCn1c(=O)[nH]c2cc(Cl)c(Cl)cc21
inactive: [19] | [20] | [15] | [16] | [17]

Nc1ccc2c3c(cccc13)C(=O)NC2=O
inactive: [19] | [15] | [16]
active: [20] 794 nM

O=C(O)C1=CCCNC1
inactive: [19] | [20] | [18]

COc1cc(CC(=O)O)ccc1O
inactive: [19] | [20]

O=C(O)c1ccccc1Nc1cccc(OCc2ccc3ccccc3n2)c1
inactive: [19] | [20] | [16]
inactive and 7.94 µM (active): [17]
active: [15] 31600 nM | [18] 1.58 µM

CCCCCCC/C=C\CCCCCCCCC(=O)O
inactive: [19] | [20]

CCCCCCN(CCCCCC)C(=O)Cc1c(-c2ccc(F)cc2)[nH]c2ccccc12
inactive: [19] | [20] | [15] | [16] | [17]
active: [18] 2.51 µM

O=[N+]([O-])c1cccc2cn[nH]c12
inactive: [19] | [20] | [15] | [17]

Cc1nc(N=Nc2cc(S(=O)(=O)O)c3cc([N+](=O)[O-])cc(S(=O)(=O)O)c3c2)c(COP(=O)(O)O)c(C=O)c1O
inactive: [19] | [20] | [15] | [18] | [16] | [17]
